In the supplement of paper PMC9262897, “Low-cost anti-mycobacterial drug discovery using engineered E. coli” (Nature Communications, 2022):
Counter-ions that a name gives are not always drawn. ± gives the standard deviation of the averaged measurements.

What follows are molecules tested on E. coli TESEC Mtb Alr (assay: growth (OD600 after 10 h); higher = more growth (less inhibition)). Settings: arabinose 1000000 nM; compound 0.1 mM; raw OD600 reference: median of DMSO wells 0.193, cell-free background 0.041.
Description: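 TESEC Mtb Alr E. coli, or the Alr+ wild-type control, in 384-well plates with Prestwick library compounds at 0.1 mM and 1% DMSO, across arabinose induction levels of 1E3 to 1E7 nM. Growth is read as OD600 after 10 h at 37 °C in triplicate biological replicates.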

Row | Compound | growth
1 | Cc1onc(-c2c(F)cccc2Cl)c1C(=O)N[C@@H]1C(=O)N2[C@@H]1SC(C)(C)[C@@H]2C(=O)O [Flucloxacillin sodium] | 0.172 ± 0.006
2 | CN(C/C=C/c1ccccc1)Cc1cccc2ccccc12 [Naftifine hydrochloride] | 0.0437 ± 0.0015
3 | COc1ccccc1Oc1c(NS(=O)(=O)c2ccc(C(C)(C)C)cc2)nc(-c2ncccn2)nc1OCCO [Bosentan] | 0.103 ± 0.0025
4 | O=C(O)CCC(=O)Nc1ccc(S(=O)(=O)Nc2nccs2)cc1 [Succinylsulfathiazole] | 0.18 ± 0.0018
5 | NC(=O)OCC(O)COc1ccc(Cl)cc1 (centres undefined) [Chlorphensin carbamate] | 0.2014 ± 0.002
6 | C(=C\c1ccccc1)/CN1CCN(C(c2ccccc2)c2ccccc2)CC1 [Cinnarizine] | 0.147 ± 0.0054
7 | Cc1ccccc1OCC(O)CO (centres undefined) [Mephenesin] | 0.184 ± 0.0048
8 | O=C(O)CN(CCN(CC(=O)O)CC(=O)O)CCN(CC(=O)O)CC(=O)O [Pentetic acid] | 0.0427 ± 0.00091
9 | CC(=O)OCC(=O)[C@@]1(OC(C)=O)[C@@H](C)C[C@H]2[C@@H]3C[C@H](F)C4=CC(=O)C=C[C@]4(C)[C@@]3(F)[C@@H](O)C[C@@]21C [Diflorasone Diacetate] | 0.112 ± 0.0026
10 | O=C1C(CC[S+]([O-])c2ccccc2)C(=O)N(c2ccccc2)N1c1ccccc1 (centres undefined) [Sulfinpyrazone] | 0.151 ± 0.0048
11 | O=C(CCNNC(=O)c1ccncc1)NCc1ccccc1 [Nialamide] | 0.208 ± 0.0031
12 | C[N+]1(C)CCC(=C(c2ccccc2)c2ccccc2)CC1 [Diphemanil methylsulfate] | 0.16 ± 0.014
13 | Cc1ccc(C)c(OCCCC(C)(C)C(=O)O)c1 [Gemfibrozil] | 0.153 ± 0.0071
14 | O=C1CCc2cc(OCCCCc3nnnn3C3CCCCC3)ccc2N1 [Cilostazol] | 0.0688 ± 0.0017
15 | COc1cc(C(=O)NCc2ccc(OCCN(C)C)cc2)cc(OC)c1OC [Trimethobenzamide hydrochloride] | 0.158 ± 0.0074
16 | Cc1nnc(SCC2=C(C(=O)O)N3C(=O)[C@@H](NC(=O)Cn4cnnn4)[C@H]3SC2)s1 [Cefazolin sodium salt] | 0.183 ± 0.0062
17 | N#Cc1ccc(C(c2ccc(C#N)cc2)n2cncn2)cc1 [Letrozole] | 0.16 ± 0.0045
18 | CCOc1nc2cccc(C(=O)O)c2n1Cc1ccc(-c2ccccc2-c2nnn[nH]2)cc1 [Candesartan] | 0.222 ± 0.015
19 | CC(CNC1CCCCC1)OC(=O)c1ccccc1 (centres undefined) [Hexylcaine hydrochloride] | 0.173 ± 0.0098
20 | C#C[C@]1(O)CC[C@H]2[C@@H]3CCC4=Cc5oncc5C[C@]4(C)[C@H]3CC[C@@]21C [Danazol] | 0.125 ± 0.0017
21 | CC1CC(OC(=O)c2ccccc2O)CC(C)(C)C1 (centres undefined) [Homosalate] | 0.18 ± 0.0023
22 | CCOc1ccc2c(c1)C(C)=CC(C)(C)N2 [Ethoxyquin] | 0.118 ± 0.0015
23 | CN(C)CCN(Cc1ccc(Cl)cc1)c1ccccn1 [Chloropyramine hydrochloride] | 0.148 ± 0.0046
24 | COc1ccc([C@@H]2CC(=O)c3c(O)cc(O[C@@H]4O[C@H](CO[C@@H]5O[C@@H](C)[C@H](O)[C@@H](O)[C@H]5O)[C@@H](O)[C@H](O)[C@H]4O)cc3O2)cc1O [Hesperidin] | 0.177 ± 0.0064
25 | CO[C@H]1C[C@H](O[C@H]2[C@H](C)[C@@H](O[C@@H]3O[C@H](C)C[C@H](N(C)C)[C@H]3OC(C)=O)[C@@H](C)C[C@@]3(CO3)C(=O)[C@H](C)[C@@H](OC(C)=O)[C@@H](C)[C@@H](C)OC(=O)[C@@H]2C)O[C@@H](C)[C@@H]1OC(C)=O [Troleandomycin] | 0.04923 ± 0.00025
26 | CCCCCN(CCCCC)C(=O)C(CCC(=O)O)NC(=O)c1ccc(Cl)c(Cl)c1 (centres undefined) [Lorglumide sodium salt] | 0.0691 ± 0.00087
27 | CC(Oc1ccccc1)C(=O)N[C@@H]1C(=O)N2[C@@H]1SC(C)(C)[C@@H]2C(=O)O (some centres undefined) [Phenethicillin potassium salt] | 0.19 ± 0.006
28 | C#C[C@]1(O)CC[C@H]2[C@@H]3CCC4=CC(=O)CC[C@@H]4[C@H]3CC[C@@]21C [Norethindrone] | 0.1044 ± 0.00092
29 | CC[C@H](C)[C@H](N)C1=N[C@H](C(=O)N[C@@H](CC(C)C)C(=O)N[C@H](CCC(=O)O)C(=O)N[C@H](C(=O)N[C@H]2CCCCNC(=O)[C@H](CC(N)=O)NC(=O)[C@@H](CC(=O)O)NC(=O)[C@H](Cc3cnc[nH]3)NC(=O)[C@@H](Cc3ccccc3)NC(=O)[C@H]([C@@H](C)CC)NC(=O)[C@@H](CCCN)NC2=O)[C@@H](C)CC)CS1 [Bacitracin] | 0.176 ± 0.0086
